Holding throughout (assay): NCI-60 one-dose screen, 48 h (100 = growth as untreated, 0 = no growth, -100 = all killed)
The subject of one assay is DU-145 prostate. The note with it: 10 µM unless noted.
A further assay has as its system K-562 leukemia. Conditions: 10 µM unless noted.
The subject of another assay is MALME-3M melanoma. The note with it: 10 µM unless noted.
In the next assay the test system is MDA-MB-231 breast. Conditions: 10 µM unless noted.
In the next assay the test system is RXF 393 renal. The note with it: 10 µM unless noted.
The subject of another assay is SF-268 CNS. The note with it: 10 µM unless noted.
For another assay, the system named is SF-539 CNS. Conditions: 10 µM unless noted.
For the next assay, the system named is UACC-257 melanoma. The note with it: 10 µM unless noted.
A further assay relates to M14 melanoma. Conditions: 10 µM unless noted.
The next assay has as its system HCT-15 colon. The note with it: 10 µM unless noted.
In the next assay the test system is HT29 colon. The note with it: 10 µM unless noted.
The subject of another assay is SNB-75 CNS. The note with it: 10 µM unless noted.
For another assay, the system named is SNB-19 CNS. The note with it: 10 µM unless noted.
A further assay deals with U251 CNS. The note with it: 10 µM unless noted.
Another assay relates to PC-3 prostate. The note with it: 10 µM unless noted.
A further assay deals with SK-MEL-5 melanoma. The note with it: 10 µM unless noted.
In the next assay the test system is UACC-62 melanoma. Conditions: 10 µM unless noted.
The next assay has as its system LOX IMVI melanoma. Conditions: 10 µM.
In another assay the test system is SK-MEL-28 melanoma. The note with it: 10 µM unless noted.
For a further assay, the system named is SF-295 CNS. The note with it: 10 µM unless noted.

About 83,000 compounds went through this panel and 20% of them were active in at least one assay; those are over-represented in the sample as a whole.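 Results are percent growth after 48 hours of single-concentration exposure. 100 means growth as in untreated cells, lower positive values show inhibition; negative values down to -100 show cell death.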 Values without a mark were called inactive. Activity calls are given as the source filed them. How the source made its calls: active means growth percent below 10; inactive means the rest.

Turning to `Oc1c(Cl)cc(Cl)cc1C(c1cc(Cl)cc(Cl)c1O)C(Cl)(Cl)Cl`, the growth with DU-145 prostate was 19.3%; with K-562 leukemia, 9.05% (active); in the assay with MALME-3M melanoma, -27% (active); in the assay with MDA-MB-231 breast, -25.1% (active); with RXF 393 renal, -30.7% (active); with SF-268 CNS, 11.6%. Besides, the growth is 4.37% (active) with SF-539 CNS; -24.9% (active) with UACC-257 melanoma; 17.9% with M14 melanoma; 2.87% (active) in the assay with HCT-15 colon; 7.53% (active) in the assay with HT29 colon; -7.64% (active) with SNB-75 CNS. Also, the growth in the assay with SNB-19 CNS is 19.2%; with U251 CNS it was 4.24% (active); in the assay with PC-3 prostate, -7.63% (active); in the assay on SK-MEL-5 melanoma, -38.8% (active); with UACC-62 melanoma, 11.8%; in the assay on LOX IMVI melanoma, 0.701% (active). In addition, the growth in the assay on SK-MEL-28 melanoma is 30.4%.
For the compound `O=[N+]([O-])c1cc(-c2ccccc2)c(O)c([N+](=O)[O-])c1`, the growth in the assay on DU-145 prostate is 107%; in the assay with K-562 leukemia, 68.9%; with MALME-3M melanoma, 120%; in the assay with MDA-MB-231 breast it was 71.3%; with RXF 393 renal it was 99.1%; in the assay with SF-268 CNS, 79%. Also, the growth with SF-539 CNS is 84.7%; with UACC-257 melanoma, 94.9%; in the assay on M14 melanoma, 101%; in the assay with HCT-15 colon, 79.4%; with HT29 colon, 92.4%; in the assay with SNB-75 CNS, 74.3%. For the same compound, the growth was 68.2% in the assay with SNB-19 CNS; 84.2% in the assay with U251 CNS; 78.3% in the assay with PC-3 prostate; 29.2% in the assay with SK-MEL-5 melanoma; 32% with UACC-62 melanoma; 82.9% in the assay with LOX IMVI melanoma. For the same compound, the growth in the assay with SK-MEL-28 melanoma is 66.2%.
On to `CC(C)c1ccc(Nc2n[nH]c(=S)s2)cc1`, for which the growth with DU-145 prostate was 104%; in the assay with K-562 leukemia, 95.5%; in the assay with MALME-3M melanoma, 102%; with MDA-MB-231 breast it was 89.1%; in the assay on RXF 393 renal it was 109%; in the assay with SF-268 CNS it was 107%. Besides, the growth in the assay on SF-295 CNS is 90.4%; in the assay on SF-539 CNS, 104%; in the assay on M14 melanoma it was 93.5%; in the assay on HCT-15 colon, 99.8%; in the assay with HT29 colon it was 76.1%; with SNB-75 CNS, 92.3%. Moreover, the growth was 99.1% in the assay on SNB-19 CNS; 93.6% with PC-3 prostate; 101% in the assay on SK-MEL-5 melanoma; 99% with UACC-62 melanoma; 101% with LOX IMVI melanoma; 112% with SK-MEL-28 melanoma.
With `CC(C)=C1C=C2CC[C@@H]3[C@](C)(CCC[C@@]3(C)C(=O)O)[C@H]2CC1`, the growth in the assay with DU-145 prostate was 105%; with K-562 leukemia, 84.3%; in the assay with MALME-3M melanoma it was 91.3%; in the assay on MDA-MB-231 breast, 99.6%; in the assay with RXF 393 renal it was 112%; with SF-268 CNS, 97%. Moreover, the growth in the assay on SF-295 CNS is 95.8%; with SF-539 CNS, 97.5%; with M14 melanoma, 100%; with HCT-15 colon, 98%; with HT29 colon, 108%; in the assay with SNB-75 CNS, 93.4%. For the same compound, the growth in the assay with SNB-19 CNS was 98.1%; with U251 CNS, 96.2%; with PC-3 prostate, 97.3%; in the assay on SK-MEL-5 melanoma, 96.8%; with UACC-62 melanoma, 102%; in the assay with LOX IMVI melanoma, 85.5%. In the assay with SK-MEL-28 melanoma, the growth is 107%.
Consider `CCC1CCCCN1C(=S)N/N=C(\C)c1ccccn1` (stereo unspecified), for which the growth with DU-145 prostate is 20.3%; in the assay on K-562 leukemia, 12.3%; with MALME-3M melanoma, -13.2% (active); with MDA-MB-231 breast, 21.5%; in the assay on RXF 393 renal, 0.202% (active); in the assay with SF-268 CNS, 1.82% (active). The growth with SF-295 CNS was 13%; in the assay on UACC-257 melanoma, 0% (active); with M14 melanoma it was 0.97% (active); in the assay with HCT-15 colon, 27.3%; in the assay with HT29 colon, -19.5% (active); in the assay on SNB-75 CNS, 16.1%. Moreover, the growth in the assay on SNB-19 CNS is 16.2%; in the assay with U251 CNS, 6.56% (active); with SK-MEL-5 melanoma, -61.5% (active); in the assay with UACC-62 melanoma it was -39.8% (active); in the assay with LOX IMVI melanoma, 6.45% (active); in the assay with SK-MEL-28 melanoma it was 28%.
With `CCc1cnc2ccccc2c1/C=C/c1ccc(N(C)C)cc1`, the growth was 68.4% in the assay on DU-145 prostate; 13% with K-562 leukemia; 50.7% in the assay with MALME-3M melanoma; 38.8% in the assay with MDA-MB-231 breast; 63% in the assay on RXF 393 renal; 57.4% in the assay with SF-268 CNS. Besides, the growth is 26% in the assay with SF-295 CNS; 56.4% in the assay with UACC-257 melanoma; 28.2% in the assay with M14 melanoma; 26% in the assay on HCT-15 colon; 5.62% (active) in the assay on HT29 colon; 43.4% in the assay with SNB-75 CNS. Also, the growth in the assay on SNB-19 CNS was 41.1%; in the assay with U251 CNS, 26%; with PC-3 prostate, 54.7%; in the assay with SK-MEL-5 melanoma it was 46.6%; with UACC-62 melanoma it was 25.3%; in the assay on LOX IMVI melanoma, 43.7%. In addition, in the assay on SK-MEL-28 melanoma, the growth is 59.9%.
As to `CN=C(N)N/N=C(\C)c1ccc2c(c1)Cc1ccccc1-2`, the growth is -85.9% (active) in the assay with DU-145 prostate; -81.5% (active) in the assay on K-562 leukemia; -85% (active) in the assay on MALME-3M melanoma; -67.5% (active) in the assay on MDA-MB-231 breast; -28.4% (active) in the assay with RXF 393 renal; -44.2% (active) with SF-268 CNS. Besides, the growth is -51.9% (active) with SF-295 CNS; -70.3% (active) in the assay on UACC-257 melanoma; -96.1% (active) with M14 melanoma; -81.4% (active) in the assay with HCT-15 colon; -40% (active) with SNB-19 CNS; -82.2% (active) in the assay with U251 CNS. The growth is -20.6% (active) in the assay with PC-3 prostate, -80.2% (active) in the assay with UACC-62 melanoma, -83.9% (active) in the assay with LOX IMVI melanoma and -98.4% (active) with SK-MEL-28 melanoma.
Take `CC1=CC(=O)C=CC1(C)C(Cl)(Cl)Cl` (stereo unspecified): the growth with DU-145 prostate was 124%; in the assay on K-562 leukemia, 107%; in the assay with MALME-3M melanoma it was 91.2%; in the assay with MDA-MB-231 breast, 92.2%; in the assay with RXF 393 renal, 115%; in the assay on SF-268 CNS, 107%. Besides, the growth was 102% with SF-295 CNS; 69.8% in the assay with UACC-257 melanoma; 97.8% in the assay with M14 melanoma; 97.3% in the assay on HCT-15 colon; 83.1% with HT29 colon; 109% with SNB-75 CNS. The growth is 92% in the assay with SNB-19 CNS; 83.1% in the assay with U251 CNS; 92.9% with PC-3 prostate; 103% in the assay with SK-MEL-5 melanoma; 95.7% in the assay with UACC-62 melanoma; 93% in the assay on LOX IMVI melanoma. Moreover, the growth in the assay on SK-MEL-28 melanoma was 102%.
For the compound `O=C(O)c1ccc2c(c1)C(=O)c1ccccc1C2=O`, the growth is 98.5% in the assay on DU-145 prostate; 88.7% in the assay on K-562 leukemia; 102% with MALME-3M melanoma; 94.1% in the assay on MDA-MB-231 breast; 110% in the assay on RXF 393 renal; 98.3% with SF-268 CNS. In addition, the growth is 100% with SF-295 CNS; 97.7% in the assay with SF-539 CNS; 101% with M14 melanoma; 106% with HCT-15 colon; 108% with HT29 colon; 91.6% with SNB-75 CNS. The growth was 104% in the assay with SNB-19 CNS; 98.9% in the assay on U251 CNS; 96.5% with PC-3 prostate; 97.5% with SK-MEL-5 melanoma; 94.9% in the assay with UACC-62 melanoma; 96.1% with LOX IMVI melanoma. Also, in the assay on SK-MEL-28 melanoma, the growth was 111%.
